From ChEMBL document CHEMBL3988442, “University of Dundee, Small-Polar-MMV Screening Library” (2021)
For some assays here: Measured potencies and affinities stand elsewhere.

Assays:
[1] = target: Protein translocase subunit SecA (Escherichia coli (strain K12)) (UniProt P10408); test: Assay to Identify E. coli SecA ATPase Inhibitors; assay type: functional; design: scale not given: direction of the effect not stated beside the values; conditions: 30 µM
[2] = target: T1, Ubiquitin-activating enzyme e1, putative (Leishmania donovani (strain BPK282A1)) (UniProt E9BSI1); test: Leishmania donovani Ubiquitin Activating Enzyme (LdE1); assay type: functional; design: scale not given: direction of the effect not stated beside the values; conditions: 30 µM
T1 sequence (whole entry): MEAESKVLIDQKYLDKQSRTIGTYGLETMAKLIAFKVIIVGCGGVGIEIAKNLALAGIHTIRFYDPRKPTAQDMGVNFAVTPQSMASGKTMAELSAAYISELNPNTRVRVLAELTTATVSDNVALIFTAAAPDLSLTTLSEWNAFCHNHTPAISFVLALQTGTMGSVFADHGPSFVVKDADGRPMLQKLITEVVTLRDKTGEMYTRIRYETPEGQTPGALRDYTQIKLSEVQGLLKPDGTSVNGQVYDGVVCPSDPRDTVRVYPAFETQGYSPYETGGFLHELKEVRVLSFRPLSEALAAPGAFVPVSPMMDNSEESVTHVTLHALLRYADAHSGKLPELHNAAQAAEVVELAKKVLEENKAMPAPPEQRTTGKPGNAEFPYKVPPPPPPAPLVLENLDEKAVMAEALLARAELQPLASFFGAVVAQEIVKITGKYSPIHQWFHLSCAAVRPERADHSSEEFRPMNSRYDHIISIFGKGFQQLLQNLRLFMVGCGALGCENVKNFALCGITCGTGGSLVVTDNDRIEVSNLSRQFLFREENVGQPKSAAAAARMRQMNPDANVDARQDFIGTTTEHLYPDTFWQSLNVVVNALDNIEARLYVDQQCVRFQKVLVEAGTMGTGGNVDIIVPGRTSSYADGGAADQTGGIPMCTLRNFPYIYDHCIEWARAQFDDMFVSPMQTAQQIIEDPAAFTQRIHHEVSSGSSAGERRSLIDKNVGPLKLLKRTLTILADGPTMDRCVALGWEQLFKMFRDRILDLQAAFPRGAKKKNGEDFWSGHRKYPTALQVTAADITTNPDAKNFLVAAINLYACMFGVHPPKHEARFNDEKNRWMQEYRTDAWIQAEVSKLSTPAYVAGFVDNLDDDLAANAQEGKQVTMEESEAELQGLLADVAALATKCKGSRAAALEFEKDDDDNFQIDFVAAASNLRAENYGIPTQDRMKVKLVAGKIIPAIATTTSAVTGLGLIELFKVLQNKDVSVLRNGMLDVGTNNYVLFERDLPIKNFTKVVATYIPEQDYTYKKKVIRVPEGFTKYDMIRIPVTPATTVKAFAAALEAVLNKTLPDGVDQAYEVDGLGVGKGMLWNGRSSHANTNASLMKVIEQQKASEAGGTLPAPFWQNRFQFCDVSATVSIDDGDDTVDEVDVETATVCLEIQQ

[3] = target: AMP-activated protein kinase, AMPK (Homo sapiens) (UniProt P54646+O43741+P54619+Q9UGJ0+Q9Y478+Q13131+Q9UGI9); test: AMP-dependent Kinase enzyme assay. An in vitro enzyme assay that detects ADP turnover that is directly proportional to AMPK activity. This uses naive AMPK that is activated during the assay with MK-8722; assay type: functional; design: scale not given: direction of the effect not stated beside the values; conditions: 30 µM
[4] = target: Sialic acid-binding Ig-like lectin 9 (Homo sapiens) (UniProt Q9Y336); test: Hs-Siglec9 ALPHAscreen SOP 20170721; design: scale not given: direction of the effect not stated beside the values; conditions: 10 µM
Trypanosoma cruzi = test: Trypanosoma cruzi phosphomannomutase and mannose-1-phosphate guanylyltransferase assay; assay type: functional; design: scale not given: direction of the effect not stated beside the values; conditions: 10 µM
[5] = target: T2, Arginase-2, mitochondrial (Homo sapiens) (UniProt P78540); test: in vitro enzyme assay to detect the production of urea directly proportional to the activity of Arginase II; assay type: functional; design: scale not given: in the data most compounds retested in dose-response had high values
T2 sequence (whole entry): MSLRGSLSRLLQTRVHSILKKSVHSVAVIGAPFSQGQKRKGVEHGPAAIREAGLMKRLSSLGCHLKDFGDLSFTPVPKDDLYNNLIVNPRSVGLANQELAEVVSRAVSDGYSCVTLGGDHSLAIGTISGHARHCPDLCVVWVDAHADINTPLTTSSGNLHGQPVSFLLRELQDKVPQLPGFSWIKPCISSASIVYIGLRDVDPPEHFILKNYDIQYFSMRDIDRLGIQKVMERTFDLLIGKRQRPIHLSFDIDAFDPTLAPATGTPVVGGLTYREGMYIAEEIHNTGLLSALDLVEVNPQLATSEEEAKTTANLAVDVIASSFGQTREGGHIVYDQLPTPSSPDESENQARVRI

[6] = target: T3, Proteasome subunit beta (Trypanosoma cruzi) (UniProt O96673); test: Trypanosoma cruzi proteasome chymotrypsin-like activity (TcProtChymo) assay.; assay type: functional; design: scale not given: in the data most compounds retested in dose-response had high values; conditions: 9.37 µM
T3 sequence (whole entry): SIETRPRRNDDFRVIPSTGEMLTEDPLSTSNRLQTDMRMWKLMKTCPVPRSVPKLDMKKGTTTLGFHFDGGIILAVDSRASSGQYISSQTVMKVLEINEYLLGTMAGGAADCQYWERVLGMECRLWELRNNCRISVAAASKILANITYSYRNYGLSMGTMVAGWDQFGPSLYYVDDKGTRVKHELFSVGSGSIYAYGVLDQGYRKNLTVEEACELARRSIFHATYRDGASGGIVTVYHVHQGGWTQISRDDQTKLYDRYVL

Homo sapiens = species: Homo sapiens; test: To identify inhibition of the IFN signalling (Jak-Stat) pathway via expression of an eGFP reporter gene under the control of an IFN-stimulated response element (ISRE) containing MxA promoter.; assay type: functional; design: scale not given: direction of the effect not stated beside the values; conditions: 30 µM
[7] = target: T4, Tyrosyl-tRNA synthetase, putative (Trypanosoma cruzi (strain CL Brener)) (UniProt Q4DSP6); test: Trypanosoma cruzi tyrosyl tRNA synthetase (TcYRS) _High Tyrosine SOP; assay type: functional; design: scale not given: in the data most compounds retested in dose-response had high values; conditions: 30 µM
T4 sequence (whole entry): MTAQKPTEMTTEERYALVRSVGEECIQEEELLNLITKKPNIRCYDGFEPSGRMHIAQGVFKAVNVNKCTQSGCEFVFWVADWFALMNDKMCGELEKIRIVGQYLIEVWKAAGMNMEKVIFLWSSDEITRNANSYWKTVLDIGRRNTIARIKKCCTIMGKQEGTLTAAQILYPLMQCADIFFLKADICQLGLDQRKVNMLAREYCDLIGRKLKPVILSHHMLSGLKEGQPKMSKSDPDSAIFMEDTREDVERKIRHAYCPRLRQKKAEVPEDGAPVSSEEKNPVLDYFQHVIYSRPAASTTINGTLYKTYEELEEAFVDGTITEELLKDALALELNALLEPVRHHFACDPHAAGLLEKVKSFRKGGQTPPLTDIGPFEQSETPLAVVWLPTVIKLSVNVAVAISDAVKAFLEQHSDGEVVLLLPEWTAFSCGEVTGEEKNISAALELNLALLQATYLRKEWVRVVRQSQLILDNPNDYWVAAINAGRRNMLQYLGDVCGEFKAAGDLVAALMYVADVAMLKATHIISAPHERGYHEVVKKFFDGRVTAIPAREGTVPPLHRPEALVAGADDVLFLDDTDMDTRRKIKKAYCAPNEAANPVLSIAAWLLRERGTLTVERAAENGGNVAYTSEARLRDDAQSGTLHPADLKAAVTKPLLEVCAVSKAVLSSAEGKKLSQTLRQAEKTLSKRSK

[8] = target: T4, Tyrosyl-tRNA synthetase, putative (Trypanosoma cruzi (strain CL Brener)); test: Trypanosoma cruzi tyrosyl tRNA synthetase (TcYRS) SOP; assay type: functional; design: scale not given: direction of the effect not stated beside the values; conditions: 30 µM
[9] = target: Chromo domain-containing protein 1 (Saccharomyces cerevisiae (strain ATCC 204508 / S288c) (Baker's yeast)) (UniProt P32657); test: ScCHD-1 Enzyme Inhibition Assay; assay type: functional; design: scale not given: in the data most compounds retested in dose-response had high values; conditions: 30 µM
[10] = target: T5, Methionyl-tRNA synthetase, putative (Leishmania donovani (strain BPK282A1)) (UniProt E9BF75); test: Leishmania donovani Methionine tRNA synthetase (LdMetRS):v7. Dose response assay; assay type: functional; design: conc 80 nM, time 150 minutes
T5 sequence (whole entry): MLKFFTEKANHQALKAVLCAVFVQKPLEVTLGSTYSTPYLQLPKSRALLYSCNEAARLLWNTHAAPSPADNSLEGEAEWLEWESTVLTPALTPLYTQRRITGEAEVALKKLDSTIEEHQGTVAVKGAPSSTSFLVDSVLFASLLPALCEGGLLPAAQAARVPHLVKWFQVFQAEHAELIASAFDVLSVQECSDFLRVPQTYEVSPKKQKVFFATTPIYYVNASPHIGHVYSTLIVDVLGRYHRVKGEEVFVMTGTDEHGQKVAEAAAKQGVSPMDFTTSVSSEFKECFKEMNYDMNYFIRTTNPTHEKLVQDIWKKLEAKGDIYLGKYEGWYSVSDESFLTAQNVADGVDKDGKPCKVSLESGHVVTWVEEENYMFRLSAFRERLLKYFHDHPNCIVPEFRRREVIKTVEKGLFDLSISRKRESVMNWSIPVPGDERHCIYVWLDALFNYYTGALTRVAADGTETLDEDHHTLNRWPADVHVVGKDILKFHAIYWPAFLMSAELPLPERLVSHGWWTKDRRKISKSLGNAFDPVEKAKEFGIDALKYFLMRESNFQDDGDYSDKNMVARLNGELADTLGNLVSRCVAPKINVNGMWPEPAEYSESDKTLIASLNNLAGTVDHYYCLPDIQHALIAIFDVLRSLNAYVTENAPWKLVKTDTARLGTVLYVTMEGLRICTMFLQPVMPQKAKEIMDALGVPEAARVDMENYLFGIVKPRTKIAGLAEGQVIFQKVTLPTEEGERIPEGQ

Protein translocase subunit SecA (Escherichia coli (strain K12)), sequence (P10408 whole entry): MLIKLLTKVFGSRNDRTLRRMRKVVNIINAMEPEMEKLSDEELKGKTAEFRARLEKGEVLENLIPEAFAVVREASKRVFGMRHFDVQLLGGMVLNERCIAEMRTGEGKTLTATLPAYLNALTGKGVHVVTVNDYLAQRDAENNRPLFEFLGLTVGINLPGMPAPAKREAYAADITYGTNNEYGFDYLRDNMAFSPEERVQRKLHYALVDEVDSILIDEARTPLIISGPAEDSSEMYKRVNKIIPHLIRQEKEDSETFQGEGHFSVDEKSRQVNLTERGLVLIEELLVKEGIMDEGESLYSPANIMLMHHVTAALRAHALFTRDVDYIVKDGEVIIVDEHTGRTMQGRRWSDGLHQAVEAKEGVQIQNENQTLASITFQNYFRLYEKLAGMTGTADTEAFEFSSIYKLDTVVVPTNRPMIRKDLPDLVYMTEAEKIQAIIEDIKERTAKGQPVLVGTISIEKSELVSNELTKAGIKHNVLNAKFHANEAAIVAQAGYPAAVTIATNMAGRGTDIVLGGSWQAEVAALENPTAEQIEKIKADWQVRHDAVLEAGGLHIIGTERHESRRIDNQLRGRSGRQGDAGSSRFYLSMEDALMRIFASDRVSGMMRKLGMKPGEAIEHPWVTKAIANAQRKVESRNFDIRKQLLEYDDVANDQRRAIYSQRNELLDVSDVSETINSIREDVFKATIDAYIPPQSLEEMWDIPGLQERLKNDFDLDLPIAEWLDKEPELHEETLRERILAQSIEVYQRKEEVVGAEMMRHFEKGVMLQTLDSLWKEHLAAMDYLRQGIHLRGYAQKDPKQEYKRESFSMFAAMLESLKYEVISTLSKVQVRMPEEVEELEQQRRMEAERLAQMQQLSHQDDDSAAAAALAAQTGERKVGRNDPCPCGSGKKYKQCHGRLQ
Sialic acid-binding Ig-like lectin 9 (Homo sapiens), sequence (Q9Y336 whole entry): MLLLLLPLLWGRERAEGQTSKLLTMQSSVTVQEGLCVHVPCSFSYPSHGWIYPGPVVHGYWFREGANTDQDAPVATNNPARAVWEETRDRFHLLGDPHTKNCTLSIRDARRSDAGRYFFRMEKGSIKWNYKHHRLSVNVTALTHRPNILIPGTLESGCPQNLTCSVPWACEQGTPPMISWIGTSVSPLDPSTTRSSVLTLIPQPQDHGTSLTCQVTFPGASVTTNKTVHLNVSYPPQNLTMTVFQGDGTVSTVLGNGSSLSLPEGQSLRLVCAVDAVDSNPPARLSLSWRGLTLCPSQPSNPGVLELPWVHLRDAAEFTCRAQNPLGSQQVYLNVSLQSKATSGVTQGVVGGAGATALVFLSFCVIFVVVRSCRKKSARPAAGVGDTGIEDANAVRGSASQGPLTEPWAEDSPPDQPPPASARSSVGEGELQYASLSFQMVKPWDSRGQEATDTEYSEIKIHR
Chromo domain-containing protein 1 (Saccharomyces cerevisiae (strain ATCC 204508 / S288c) (Baker's yeast)), sequence (P32657 whole entry, the tested form may be a part): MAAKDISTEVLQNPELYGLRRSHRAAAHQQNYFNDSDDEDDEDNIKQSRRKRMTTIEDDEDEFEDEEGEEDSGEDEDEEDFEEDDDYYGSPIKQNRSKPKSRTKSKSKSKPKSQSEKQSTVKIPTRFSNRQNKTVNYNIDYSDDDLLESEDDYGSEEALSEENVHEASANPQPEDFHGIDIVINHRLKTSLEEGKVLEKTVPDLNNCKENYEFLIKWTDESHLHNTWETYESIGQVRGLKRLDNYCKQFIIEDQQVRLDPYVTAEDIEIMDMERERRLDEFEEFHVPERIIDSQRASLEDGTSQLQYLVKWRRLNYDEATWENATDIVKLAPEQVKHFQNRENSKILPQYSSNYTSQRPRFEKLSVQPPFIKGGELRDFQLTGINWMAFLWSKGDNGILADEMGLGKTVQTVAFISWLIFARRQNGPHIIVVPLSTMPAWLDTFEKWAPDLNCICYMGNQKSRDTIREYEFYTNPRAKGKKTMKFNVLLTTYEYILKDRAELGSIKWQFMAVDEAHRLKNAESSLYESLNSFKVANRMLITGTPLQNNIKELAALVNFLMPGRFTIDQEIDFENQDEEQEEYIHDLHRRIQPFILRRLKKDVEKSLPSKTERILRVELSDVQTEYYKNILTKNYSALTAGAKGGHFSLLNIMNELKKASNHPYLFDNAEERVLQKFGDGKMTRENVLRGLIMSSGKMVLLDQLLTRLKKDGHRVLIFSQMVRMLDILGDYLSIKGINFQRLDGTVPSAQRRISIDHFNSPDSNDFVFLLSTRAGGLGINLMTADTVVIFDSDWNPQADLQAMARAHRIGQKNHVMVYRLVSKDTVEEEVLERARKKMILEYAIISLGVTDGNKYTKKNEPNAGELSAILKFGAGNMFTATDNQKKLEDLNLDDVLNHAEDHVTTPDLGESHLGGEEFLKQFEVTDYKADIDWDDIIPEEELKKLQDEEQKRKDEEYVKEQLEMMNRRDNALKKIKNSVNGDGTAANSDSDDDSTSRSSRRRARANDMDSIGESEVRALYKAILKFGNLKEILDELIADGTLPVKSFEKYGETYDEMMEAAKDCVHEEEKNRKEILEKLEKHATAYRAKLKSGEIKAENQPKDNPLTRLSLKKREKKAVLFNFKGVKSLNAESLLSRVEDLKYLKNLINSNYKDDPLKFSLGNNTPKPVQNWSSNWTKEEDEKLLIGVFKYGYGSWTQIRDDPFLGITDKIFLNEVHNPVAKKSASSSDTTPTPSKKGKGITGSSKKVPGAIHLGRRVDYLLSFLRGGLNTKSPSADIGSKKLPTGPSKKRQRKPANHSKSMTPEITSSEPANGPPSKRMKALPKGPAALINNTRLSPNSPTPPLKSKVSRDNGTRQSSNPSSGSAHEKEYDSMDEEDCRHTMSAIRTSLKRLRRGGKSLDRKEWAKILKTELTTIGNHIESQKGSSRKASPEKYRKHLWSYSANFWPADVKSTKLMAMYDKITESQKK

Row | SMILES | Percent Effect [1] [%] | Percent Effect [2] [%] | Percent Effect [3] [%] | Percent Effect [4] [%] | Percent Effect (Trypanosoma cruzi) [%] | Percent Effect ([5]; 30 µM) [%] | Percent Effect ([5]; 33.3 µM) [%] | Percent Effect [6] [%] | Percent Effect (Homo sapiens) [%] | Percent Effect [7] [%] | Percent Effect [8] [%] | Percent Effect [9] [%] | PXC50 ([10]; MAX_EFFECT 4.275534442) | PXC50 ([10]; MAX_EFFECT 11.79577465) | PXC50 ([10]; MAX_EFFECT 12.79373368) | PXC50 ([10]; MAX_EFFECT 13.05483029) | PXC50 ([10]; MAX_EFFECT 13.59649123) | PXC50 ([10]; MAX_EFFECT 23.4375)
1 | Cn1cc(CC2CCN(C(=O)NCCc3cccc(O)c3)C2)cn1 (stereo not given) | -1.93 | 0 | 11.8 | 1.28 | -3.8 | 5.95 | -2.37 | 11 | -12 | 5.32 | 7.79 | -2.6 | – | – | – | – | – | –
2 | CCC(C(=O)NCc1ccncc1)N(c1cccc(C)c1)S(C)(=O)=O (stereo not given) | -2.54 | 2.67 | 0.78 | 9.85 | 5.16 | 10.3 | 9.38 | 7.32 | 18.8 | 2.73 | 13.6 | -7.66 | – | – | – | – | – | –
3 | Cc1nn(CCO)c(C)c1CNC1CCC(C)(C)c2ccccc21 (stereo not given) | -3.92 | 8 | -5.82 | 14.7 | 7.3 | 2.7 | 9.38 | 9.42 | 23.6 | 1.64 | 13.6 | -6.8 | – | – | – | – | – | –
4 | CNC(=O)[C@H]1C[C@@H]2CN(C(=O)c3cscn3)C[C@@H]2N1S(C)(=O)=O | -2.22 | 5.33 | 0.103 | 9.01 | -4.05 | 4.87 | -27.1 | 5.64 | -13 | 4.17 | -52.5 | -3.61 | – | – | – | – | – | –
5 | COc1cc(C(=O)N(CCC#N)Cc2ccccn2)cc(OC)c1C | -4.24 | -2.67 | -4.3 | 14.4 | 7.89 | 2.7 | -1.04 | 0.523 | 6.76 | -0.546 | 3.7 | -3.63 | – | – | – | – | – | –
6 | Cn1cnnc1C1CCN(c2cncc(-n3cccn3)n2)CC1 | -2.06 | 8.11 | -2.17 | -0.628 | 0.781 | – | 2.92 | 13.8 | -3.56 | 5.94 | 8.54 | -8.65 | < 4 | < 4 | – | – | – | –
7 | Cn1cc(CC2CCN(C(=O)NCc3cn4ccsc4n3)C2)cn1 (stereo not given) | -6.21 | 13.2 | -5.79 | -0.407 | 5.36 | 2.7 | -18.9 | 12.2 | 4.6 | 6.38 | 18.2 | -14.5 | – | – | – | – | – | –
8 | O=c1[nH]c2c(c(=O)n1C1CCCCC1)CCC2NCCc1ccccc1 (stereo not given) | -2.86 | 1.33 | -8.89 | 6.39 | 2.75 | 1.62 | -3.35 | 2.22 | -14.6 | -3.17 | 0 | -3.17 | – | – | – | – | – | –
9 | CCn1cnnc1CNc1nc(C)nc2scc(CC(C)C)c12 | – | – | -1.1 | – | – | – | – | – | – | – | – | – | – | – | < 4 | < 4 | – | –
10 | N#CC1CCCN(c2nc(-c3ccccc3)nc3c2CCNCC3)C1 (stereo not given) | -2.62 | -5.48 | -0.435 | 0.626 | -4.17 | – | 2 | 11.2 | 2.12 | 4.17 | 3.7 | 9.39 | – | – | – | – | < 4 | < 4
11 | O=c1[nH]c2c(c(=O)n1C1CCCCC1)CCC2Nc1ccccc1 (stereo not given) | -1.62 | -4 | -24.6 | -0.297 | 0.393 | -11.3 | 1.58 | 9.8 | 11.8 | -1.06 | 0 | 0.309 | – | – | – | – | – | –
